An excerpt weighted towards active compounds, which were near 4.7% of everything screened.
ALR H2O2 inh: inhibitors of human sulfhydryl oxidase ALR; P55789; purified ALR, DTT oxidation, H2O2 HRP-luminol luminescence; inhibition, % (no concentration beside the values); hit rate 3.8% among 290,000;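 active = mean replicate inhibition above about 79%, with every replicate also reaching it, limit read from the data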
Target sequence (P55789 whole entry, looked up): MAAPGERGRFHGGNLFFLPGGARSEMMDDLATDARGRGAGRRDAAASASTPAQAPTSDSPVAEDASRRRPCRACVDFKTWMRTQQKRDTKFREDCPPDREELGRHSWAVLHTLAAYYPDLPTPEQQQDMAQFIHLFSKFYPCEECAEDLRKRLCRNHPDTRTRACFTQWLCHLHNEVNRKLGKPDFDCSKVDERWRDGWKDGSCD
eIF4H FP inh: inhibitors of RNA binding by human eIF4H | AID 2012 | hit rate 0.94% among 290,000 | eIF4H fluorescence polarization binding assay | Q15056 | inhibition, % at 35 µM;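 note: calls also rest on retests at 20 µM and on dose response follow-up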
PABP polyA inh: PABP-poly(A) binding inhibition; PABP-poly(A) RNA binding, fluorescence polarization; hit rate 1% among 290,000; inhibition, % at 35 µM; AID 2014; P11940;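 note: calls also rest on retests at 20 µM and on dose response follow-up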
UBC9 SUMO inh: SUMOylation inhibition. P63279. HTRF SUMOylation assay, SAE1/SAE2 + UBC9, in vitro. inhibition, % at 35 µM. hit rate 0.36% among 290,000. AID 2006; in the data active = inhibition above about 50%, passing the limit was not always enough
Efflux pump inh: inhibitors of Candida antifungal efflux pumps expressed in yeast. S. cerevisiae Candida pump triplex, Nile Red efflux. inhibition, % at 10 µM. hit rate 0.44% among 330,000. AID 485275;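 active = plate passing quality check with inhibition over a set limit, or well fluorescence over plate mean plus 4 SD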;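 note: Nile Red retained in pooled yeast measured as flow cytometry median fluorescence; 0% = buffer negative control and 100% = Enniatin B positive control; higher means more Nile Red kept so more efflux inhibition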
PABP1 MLLE inh: blocks PAM2 peptide binding to the PABP1 MLLE domain | GST-MLLE / FITC-PAM2 fluorescence polarization | inhibition, % at 20 µM | hit rate 0.36% among 360,000; in the data active = inhibition above about 35%, passing the limit was not always enough;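 note: plate controls were DMSO wells with GST-MLLE for no effect and wells lacking GST-MLLE protein for full effect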
An asterisk follows results filed as active. Unless noted, the rule behind the calls is not given here.

What do the screens show for `CC1CCCCN1c1ccc(N)cc1C(N)=O` (stereo unspecified)?
ALR H2O2 inh: 94*; eIF4H FP inh: 0; PABP polyA inh: 6; UBC9 SUMO inh: 0; Efflux pump inh: 0; PABP1 MLLE inh: 16

How did COCCCNC(=O)C1CCC(CNS(=O)(=O)c2ccc(Cl)cc2)CC1 (stereo unspecified) do in these assays?
ALR H2O2 inh: 1; eIF4H FP inh: -2; PABP polyA inh: 0; UBC9 SUMO inh: -5; Efflux pump inh: 0; PABP1 MLLE inh: 15

Results for O=C(CNC1CCCCCC1)Nc1ccc(N2CCCC2)cc1 ?
ALR H2O2 inh: 94*; eIF4H FP inh: -6; PABP polyA inh: -13; UBC9 SUMO inh: -8; Efflux pump inh: 0

Results for Cc1ccc(S(=O)(=O)N(CCCc2c(C)nc[nH]c2=O)c2ccccc2)cc1 ?
PABP1 MLLE inh: 17

Results for O=C(CC1CCCC1)N1CCCC(Nc2ccc(F)cc2)C1 (stereo unspecified) ?
ALR H2O2 inh: 99*; eIF4H FP inh: -6; PABP polyA inh: -2; UBC9 SUMO inh: 8; Efflux pump inh: 0; PABP1 MLLE inh: -13

Results for CCc1ccccc1N1CSC2=C(C#N)C(c3ccccc3F)CC(=O)N2C1 (stereo unspecified) ?
ALR H2O2 inh: -24; eIF4H FP inh: 78*; PABP polyA inh: 93*; UBC9 SUMO inh: 13; Efflux pump inh: 0; PABP1 MLLE inh: -29

Results for CCOC(=O)c1c(C)oc2cc(Br)c(OC(C)C(=O)OCC)cc12 (stereo unspecified) ?
ALR H2O2 inh: -18; eIF4H FP inh: -4; PABP polyA inh: -4; UBC9 SUMO inh: -15; Efflux pump inh: 0; PABP1 MLLE inh: 8

Results for COC(=O)CCN(C)CCC(=O)OC ?
ALR H2O2 inh: 96*; eIF4H FP inh: -8; PABP polyA inh: -9; UBC9 SUMO inh: 0; Efflux pump inh: 0; PABP1 MLLE inh: -5

Results for COc1ccccc1OCC(=O)NNC(=O)CCCC(=O)NNC(=O)COc1ccccc1OC ?
ALR H2O2 inh: 1; eIF4H FP inh: -3; PABP polyA inh: -4; UBC9 SUMO inh: 6; Efflux pump inh: 0; PABP1 MLLE inh: 9

How did S=C(Nc1cccc(Cl)c1)N1CCN(c2ccccn2)CC1 do in these assays?
ALR H2O2 inh: -6; eIF4H FP inh: 0; PABP polyA inh: -2; UBC9 SUMO inh: -9; Efflux pump inh: 0; PABP1 MLLE inh: -108

How did NS(=O)(=O)c1ccc(CNC(=O)/C=C/c2ccco2)cc1 do in these assays?
ALR H2O2 inh: 1; eIF4H FP inh: 79*; PABP polyA inh: 26; UBC9 SUMO inh: 21; Efflux pump inh: 0; PABP1 MLLE inh: -3

Results for Cc1noc(C(=O)Nc2ccc(F)c(Cl)c2)c1Cl ?
ALR H2O2 inh: 1; eIF4H FP inh: 9; PABP polyA inh: 13; UBC9 SUMO inh: -12; Efflux pump inh: 0; PABP1 MLLE inh: -6

How did CCCc1nn2c(=O)cc(CSCC(=O)Nc3ccccc3)nc2s1 do in these assays?
ALR H2O2 inh: -1; Efflux pump inh: 0; PABP1 MLLE inh: 2

How did CCN(CC)c1ccc(C2C3CCCCC3(O)CCN2C(=O)c2cccs2)cc1 (stereo unspecified) do in these assays?
eIF4H FP inh: -6; PABP polyA inh: -8; UBC9 SUMO inh: -1; Efflux pump inh: 0; PABP1 MLLE inh: 11

How did CCOC(=O)c1ccc(NC(=O)CC2SC(=NC)N(C)C2=O)cc1 (stereo unspecified) do in these assays?
ALR H2O2 inh: 48; eIF4H FP inh: -10; PABP polyA inh: -3; UBC9 SUMO inh: -11; Efflux pump inh: 0; PABP1 MLLE inh: 1

How did CCn1c(SCC(=O)Nc2cccc(F)c2)nc2c(c1=O)SC(C)C2 (stereo unspecified) do in these assays?
eIF4H FP inh: 0; PABP polyA inh: -7; UBC9 SUMO inh: 15; Efflux pump inh: 0; PABP1 MLLE inh: 5

What do the screens show for `O=C(CCc1nnc2ccc(NCc3ccco3)nn12)Nc1ccccn1`?
ALR H2O2 inh: 2; eIF4H FP inh: 88*; PABP polyA inh: 43; UBC9 SUMO inh: 16; Efflux pump inh: 0; PABP1 MLLE inh: 14

How did Cc1cc(C)nc(SCc2ccc(C(=O)N/N=C/c3ccccc3C(=O)O)cc2)n1 do in these assays?
ALR H2O2 inh: 91*; eIF4H FP inh: -3; PABP polyA inh: -1; UBC9 SUMO inh: 11; Efflux pump inh: 0; PABP1 MLLE inh: 19

Results for CCN(Cc1cc2ccc(C)cc2[nH]c1=O)C(=O)c1cccnc1 ?
eIF4H FP inh: 84*; PABP polyA inh: 59*; UBC9 SUMO inh: -11

What do the screens show for `Cc1ccc(C(=O)N/N=C/c2ccoc2)cc1C`?
ALR H2O2 inh: -8; eIF4H FP inh: 8; PABP polyA inh: 4; UBC9 SUMO inh: -2; Efflux pump inh: 0; PABP1 MLLE inh: -2

Results for CCCCCCC(=O)N/N=C/c1ccco1 ?
ALR H2O2 inh: 97*; eIF4H FP inh: -1; PABP polyA inh: 0; UBC9 SUMO inh: -3; Efflux pump inh: 0; PABP1 MLLE inh: -8

What do the screens show for `O=C(C[n+]1cc(Br)cc2ccccc21)c1ccc(Br)cc1`?
eIF4H FP inh: 81; PABP polyA inh: 23*; UBC9 SUMO inh: 3; Efflux pump inh: 0; PABP1 MLLE inh: -33

How did NNC(=O)c1cccc(COc2ccccc2Br)c1 do in these assays?
ALR H2O2 inh: 98*; eIF4H FP inh: -2; PABP polyA inh: 2; UBC9 SUMO inh: -16; Efflux pump inh: 0; PABP1 MLLE inh: -5

How did O=C1OCC(CO)(CO)N=C1NNc1ccccc1[N+](=O)[O-] do in these assays?
ALR H2O2 inh: 99*; eIF4H FP inh: -9; PABP polyA inh: -5; UBC9 SUMO inh: 8; Efflux pump inh: 0; PABP1 MLLE inh: -6

What do the screens show for `Nc1ccc(-c2nc3ccc(-c4nc5ccccc5o4)cc3[nH]2)cc1`?
ALR H2O2 inh: 48; eIF4H FP inh: -1; PABP polyA inh: 3; UBC9 SUMO inh: 45; Efflux pump inh: 0; PABP1 MLLE inh: -8

What do the screens show for `COc1ccccc1NC(=O)CSc1nc(SC)ns1`?
ALR H2O2 inh: 85*; eIF4H FP inh: -6; PABP polyA inh: -2; UBC9 SUMO inh: 2; Efflux pump inh: 0; PABP1 MLLE inh: 31

How did COc1cc(/C=N/Nc2nc3ccccc3[nH]2)cc(Br)c1OCC(=O)N(C)C do in these assays?
ALR H2O2 inh: 99*; eIF4H FP inh: 10; PABP polyA inh: 10; UBC9 SUMO inh: 15; Efflux pump inh: 0; PABP1 MLLE inh: -72

How did CCCOc1cc(N)ccc1C(=O)OCCN(CC)CC do in these assays?
ALR H2O2 inh: 2; Efflux pump inh: 0; PABP1 MLLE inh: 1
